Source: PubChem (several laboratories)
aDG glyco up – activators of alpha-DG glycosylation, primary screen, uHTS, Pro5-aDG cells, AlphaScreen; activation, % at 10 µM; alpha-DG glycosylation AlphaScreen (IIH6); 0% Pro5, 100% B10-LARGE cell signal; hit rate 0.22% among 360,000;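 active means activation of at least 8% versus controls, or a plate z-score of at least 8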;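 further: Pro5 are CHO cells carrying HIG-tagged alpha-DG that lacks glycosylation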
Mot1-301 SUMO – yeast Mot1-301 growth rescue at high temperature, primary screen, SUMOylation pathway inhibitor project, S. cerevisiae, ATP luminescence, 38.5C; S. cerevisiae Mot1-301 growth rescue; percent above DMSO median, 100 means doubled; growth rescue, % at 18.8 µM; hit rate 1% among 320,000;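 active means every valid replicate shows activation above 250% relative to neutral control wells; inactive means the rest, any valid replicate at or below 250%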
MPTP inh – mitochondrial permeability transition pore inhibitors, primary screen, biochemical, isolated mouse mitochondria, absorbance; Ca2+ swelling absorbance, 30 min; hit rate 1.4% among 360,000; inhibition, % at 10 µM;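 active means inhibition of 50% or more, scaled per plate between neutral and stimulator controls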
H9c2 protect – cardioprotection against H2O2-induced cell death, primary screen, uHTS, H9c2 cells, ATPLite luminescence | H9c2 cardiomyocytes, H2O2 injury protection, 2 h | protection from H2O2 cell death, % at 20 µM | hit rate 0.63% among 360,000 | AID 588492, 2011;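 active means compounds giving at least 50% protection of heart cells from peroxide-induced death in the single-dose screen, raw or plate-pattern-corrected value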
Yeast superoxide – reduction of superoxide in aged yeast, primary screen, HTS; AID 2690, 2010; hit rate 0.18% among 330,000; superoxide response (% of plate mean), % at 10 µM; S. cerevisiae aged cells, superoxide DHE fluorescence; hits give low values;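 active means superoxide response under a set limit, about three screen SD below normal, cut at about 65% in these data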;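 further: yeast aged for seven days with compound at 30 °C before DHE staining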
FAS TE block – FAS thioesterase domain inhibitors, primary screen, biochemical, fluorescence intensity, uHTS; Fatty acid synthase (Homo sapiens), P49327; recombinant FAS-TE, OMFH fluorogenic substrate, fluorescence endpoint; inhibition, % at 15 µM; hit rate 0.67% among 360,000; AID 602261, 2012;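 active means compounds whose normalised, plate-corrected inhibition of enzyme fluorescence in the single-dose primary screen is 50% or more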
FAS-TE inh conf – FAS thioesterase domain inhibitors, confirmation, biochemical, fluorescence intensity, single concentration | shares compounds with FAS TE block | recombinant FAS-TE, OMFH fluorogenic substrate | inhibition, % at 15 µM | hit rate 45% among 2,300 | AID 624325, 2012;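 active means compounds inhibiting the enzyme by at least 50% at 15 µM in any one of the replicates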
Large screens that a line does not name were inactive (follow-up assays come after a bar, where shown). Hits are enriched below; roughly 3.8% of the tested compounds scored in any of these assays.

CCCCCCn1c(=O)n2n(c1=O)C[C@]1(OC(=O)NC3CCCC3)CN(S(=O)(=O)c3ccc(C)cc3)C[C@]1(O)C2	none (no result: Mot1-301 SUMO, Yeast superoxide)
CN(C)N1C(N)=C(C#N)C(c2ccccc2)C2=C1CC(C)(C)CC2=O (stereo not given)	none
C[C@]12C(=O)N(c3ccccc3)C(=O)N1[C@H]1c3ccccc3OC[C@@H]1[C@H]2c1ccccc1	FAS TE block 79 | FAS-TE inh conf inactive
Cn1ncc(Cl)c1C(=O)NC1CCCC1	none
Cn1c(-c2ccc(F)cc2)cnc1NCc1cccc([N+](=O)[O-])c1	FAS TE block 76 | FAS-TE inh conf 78
O=C(O)c1ccccc1C(=O)NCc1cccnc1	none
COc1ccc2nc(-c3ccccc3)nc(SC)c2c1	none (no result: Mot1-301 SUMO, Yeast superoxide)
O=C1OC(O)c2cccc3cccc1c23 (stereo not given)	none (no result: Mot1-301 SUMO, Yeast superoxide)
COc1ccc([N+](=O)[O-])cc1NC(=O)C(C)OC(=O)c1ccccc1C(=O)c1ccc(Cl)cc1 (stereo not given)	FAS TE block 58 | FAS-TE inh conf inactive
CCOC(=O)[C@@H]1[C@H]2COc3ccc(Br)cc3[C@@H]2N2C(=O)N(c3ccc(C(F)(F)F)cc3)C(=O)[C@]12C	FAS TE block 58 | FAS-TE inh conf inactive
CC(C)(C)NS(=O)(=O)c1ccc(C(=O)Nc2ccc3c(c2)OCO3)cc1	none
O=C(NCc1nnnn1-c1ccc(F)c(F)c1)C(=O)c1c[nH]c2ccccc12	none
Cc1ccc(Cn2c(C)nc3ccc([N+](=O)[O-])cc3c2=O)cc1	FAS TE block 75 | FAS-TE inh conf 59
COc1ccc2[nH]c3c(=O)n4c(nc3c2c1)SCC4	none
Cc1ccc(/C=N/NC(=O)CSc2nc3ccccc3c(=O)n2-c2ccccc2C)s1	FAS TE block 51 | FAS-TE inh conf inactive
COc1ccc(NC(=O)O[C@@H](C)[C@@H]2CN3CCc4c([nH]c5ccc(-c6ccc(OC)cc6)cc45)[C@@H]3C[C@@H]2N(C)C(=O)Nc2ccc(OC)cc2)cc1	FAS TE block 54 (no result: Mot1-301 SUMO, Yeast superoxide) | FAS-TE inh conf inactive
COc1cccc(C(Nc2ccccn2)c2c(NC(=O)c3ccco3)sc(C)c2C)c1 (stereo not given)	FAS TE block 54 | FAS-TE inh conf inactive
N#Cc1c(C(F)(F)F)cc(-c2cccs2)nc1SC(C(=O)O)c1ccccc1 (stereo not given)	FAS TE block 75 | FAS-TE inh conf 82
CN(C)c1ncnc2c1ncn2[C@H]1CN(Cc2cccnc2)C[C@@H](CO)O1	none (no result: Mot1-301 SUMO, Yeast superoxide)
CN(CC(=O)Nc1c(Cl)cccc1Cl)C(=O)CCNS(=O)(=O)c1ccccc1C(F)(F)F	none
Cc1cc(-c2ccc(/C=N/n3cnnc3)o2)c(C)c([N+](=O)[O-])c1	FAS TE block 60 | FAS-TE inh conf 39
Cc1c(C(=O)Nc2ccccc2)cnn1-c1ccccc1	none
CSCCC(NC(=O)c1ccco1)C(=O)NC1CCCCCC1 (stereo not given)	none
COc1ccc(C(=O)/C=C/c2ccc(OC3CSC3)cc2)cc1OC	none
O=[N+]([O-])c1ccc(Cl)c(-c2ccc(/C=N/n3cnnc3)o2)c1	none
COc1ccc(CN2CCN(C(C)C(=O)N3CCc4ccccc43)CC2)cc1OC (stereo not given)	none
C[C@H](CO)N1C[C@H](C)[C@@H](CN(C)C(=O)NC2CCCCC2)Oc2c(NC(=O)Nc3ccc4c(c3)OCO4)cccc2C1=O	FAS TE block 82 | FAS-TE inh conf 85
Cc1ccc(S(=O)(=O)N(C)C)cc1-n1c(SCC(=O)Nc2ccc(F)cc2)nc2ccccc2c1=O	FAS TE block 54 | FAS-TE inh conf inactive
COC(=O)c1cccc(N(CC(=O)NC2CCCC2)C(=O)CNC(=O)c2cccs2)c1	none
Cc1nc2ccc([N+](=O)[O-])cc2c(=O)n1Cc1ccc(Br)cc1	FAS TE block 93 | FAS-TE inh conf 63
C[C@]12C(=O)N(c3cccc(F)c3)C(=O)N1[C@H]1c3ccccc3OC[C@@H]1[C@H]2c1ccccc1	FAS TE block 68 | FAS-TE inh conf inactive
O=C(c1ccc(Cl)cc1)[C@@H]1[C@@H]2C(=O)N(c3cccc4ccccc34)C(=O)[C@@H]2C2c3ccccc3C=NN21 (stereo not given in full)	FAS TE block 85 | FAS-TE inh conf inactive
Cc1ccc(COC(=O)c2cc([N+](=O)[O-])ccc2N2CCOCC2)cc1	FAS TE block 54 | FAS-TE inh conf 52
C=CCNC(=O)/C(=C\c1ccc(OC)cc1)NC(=O)c1ccc([N+](=O)[O-])cc1	FAS TE block 76 | FAS-TE inh conf 83
Cc1ccc(N2C(=O)N3[C@H]4c5ccccc5OC[C@@H]4[C@@H](c4ccccc4)[C@@]3(C)C2=O)cc1	FAS TE block 55 | FAS-TE inh conf inactive
O=C1c2cccc3cc([N+](=O)[O-])cc(c23)C(=O)N1CCN1CCCC1	none (no result: Mot1-301 SUMO, Yeast superoxide)
Cc1csc(NC(=O)CSc2nnc(-c3ccco3)n2C)n1	none
N#Cc1ccccc1Cn1c(=O)n(Cc2ccc(C(=O)NCc3ccco3)cc2)c(=O)c2sccc21	none
COc1ccc(C(=O)COC(=O)C(CCSC)NC(=O)COc2ccccc2)cc1 (stereo not given)	FAS TE block 64 | FAS-TE inh conf inactive
Cc1cc(C)c(Nc2cc(S(=O)(=O)O)c(N)c3c2C(=O)c2ccccc2C3=O)c(C)c1	FAS TE block 75 | FAS-TE inh conf inactive
Cc1ccc(-c2nn(-c3ccccc3)cc2/C=N/NC(=O)c2ccncc2)o1	none
CC(C)OC(=O)/C(C#N)=C/c1ccc(-c2ccc(SC(F)F)cc2)o1	FAS TE block 61 | FAS-TE inh conf inactive
Cc1ccc(C(C)NC(=S)NCc2ccc(F)cc2)c(C)c1 (stereo not given)	none
CCOc1ccc(CCN2C(=O)C(=O)N([C@@H](CC(C)C)CN3CCC[C@H]3CN3C(=O)C(=O)NC[C@@H]3Cc3ccccc3)C[C@@H]2Cc2ccccc2)cc1	none (no result: Mot1-301 SUMO, H9c2 protect, Yeast superoxide)
CC12CCC(C(=O)NC3CCCCC3)([C@H](Br)C1=O)C2(C)C (stereo not given in full)	none
COc1ccccc1-c1cnn2c(NC3CCCC3)cc(C)nc12	none
O=C(COC(=O)c1cc(S(=O)(=O)N2CCCCC2)ccc1Cl)NC1CCS(=O)(=O)C1 (stereo not given)	none
N#CCC(=O)Nc1ccc(C(=O)NNC(=S)NC2CC2)cc1	none (no result: Mot1-301 SUMO, Yeast superoxide)
O=C(NC1CC2CCCC(C1)N2C(=O)Nc1ccccc1F)C1CC1 (stereo not given)	none
